Results published in PubChem BioAssay (NCATS).
Inconclusive results are not listed. Active and inactive are the calls of the source. The call rests on the fitted dose curve; in most records, active means well fitted inhibition curve with a large enough effect; inconclusive means small, poorly fitted or top-dose-only effect; inactive means no such curve, though single readings can be large or run the other way.

Test: Confirmatory qHTS for small molecule stabilizers of the endoplasmic reticulum resident proteome: Secreted ER Calcium Modulated Protein (SERCaMP) assay (AID 1508628); further: nearly all actives have a fitted effect of over 40% in size
Details: SERCaMP secreted luciferase ER calcium/proteostasis reporter; series mostly up to 76.3 µM
Method in brief: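 GLuc-SERCaMP-expressing SH-SY5Y cells, pretreated 16 h with compound, are challenged with thapsigargin to empty ER calcium stores; after 4 h, coelenterazine is added directly to the medium and luminescence is imaged.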
Potency means the concentration at half of the fitted maximal effect.

| SMILES | Potency |
| --- | --- |
| CN1CC[C@@]2(C)c3cc(OC(=O)Nc4ccccc4)ccc3N(C)[C@@H]12 | 39.8 µM (active) |
| NCC(O)c1cc(O)c(O)cc1F (stereo not drawn) | inactive |
| COc1ccc2c(c1)[C@@]13CCCC[C@H]1[C@@H](C2)NCC3 | inactive |
| CN1C2CCC1CC(OC(c1ccccc1)c1ccccc1N)C2 (stereo not drawn) | 31.6 µM (active) |
| CC(C)[C@@]1(NC(=O)[C@@H]2C[C@@H]3c4cccc5[nH]cc(c45)C[C@H]3N(C)C2)O[C@@]2(O)[C@@H]3CCCN3C(=O)[C@H](Cc3ccccc3)N2C1=O | 25.1 µM (active) |
| Oc1ccc2c3c1O[C@H]1c4[nH]c5ccccc5c4C[C@@]4(O)C(C2)N(CC2CC2)CCC314 (stereo partly drawn) | 12.6 µM (active) |
| COc1ccc2c(c1)C13CCCCC1C(C2)N(C)CC3 (stereo not drawn) | 2 µM (active) |
| N#C/C(=C/c1ccc(O)c(O)c1)C(N)=S | 10 µM (active) |
